Screening results as filed in PubChem.
Shown are actives, neighbours in structure and some others; about 1.8% of the full set was active somewhere.
IEC-6 tox – IEC-6 cytotoxicity, counter-screen for KLF5 inhibitors; luminescence viability; inhibition, % at 5 µM; 290,000 compounds, 0.78% hits;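 further: 0% = plate median of test compound wells and 100% = cytotoxic reference compound wells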
BaF3 parental – counter-screen for JAK2V617F inhibitors: parental Ba/F3 viability inhibitors | CellTiter-Glo ATP luminescence | inhibition, % at 5.6 µM | 220,000 compounds, 1.1% hits | AID 1486;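 active means inhibition above a per-campaign cutoff, the mean inhibition of all tested compounds plus 3 SD, cut at about 27% in these data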;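 further: 0% = DMSO wells and 100% = JAK Inhibitor I control wells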
Ba/F3 V617F tox – loss of viability in JAK2V617F-driven Ba/F3 cells. Ba/F3 EpoR-JAK2V617F viability, ATP luminescence. inhibition, % at 5.6 µM. 220,000 compounds, 1.1% hits;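 active means inhibition above the campaign mean plus 3 SD over all tested compounds, cut at about 24% in these data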;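 further: cytokine-independent growth of Ba/F3 cells driven by EpoR plus mutant JAK2; 0% = DMSO-treated cells and 100% = JAK inhibitor I control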
KLF5 inhibitor – suppresses KLF5 promoter-driven expression; 290,000 compounds, 0.23% hits; inhibition, % at 5 µM; DLD-1 KLF5 promoter-luciferase reporter, luminescence;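 active means inhibition above a per-plate limit of that plate's mean compound inhibition plus 3 SD, cut at about 60% in these data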;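 further: 0% = DMSO wells and 100% = LY294002 at 200 µM; higher means less KLF5 promoter-driven luciferase light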
APP 5UTR inh – APP translation inhibition | SH-SY5Y APP 5'UTR-luciferase reporter, luminescence | inhibition, % at 2 µM | 190,000 compounds, 0.82% hits;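 active means inhibition above a set limit, derived from the sample mean plus 3 SD, cut at about 45% in these data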
IEC-6 tox confirm – IEC-6 cytotoxicity, confirmation assay | inhibition, % at 5 µM | IEC-6 rat intestinal epithelial viability, luminescence | shares compounds with IEC-6 tox | 1,900 compounds, 63% hits;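 further: 0% = vehicle and 100% = reference cytotoxic drug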
Numbers without * were called inactive. Unless noted, no stated cut-off is given here; in the data, active means inhibition above about 22%; inactive means the rest.

CCCCNC(=O)CC(C(=O)N1CCc2ccccc21)n1ccnc1 (stereo unspecified) was read as IEC-6 tox 0.2, BaF3 parental 0.1, Ba/F3 V617F tox -3.8, KLF5 inhibitor -17.3 and APP 5UTR inh 13.9.
For CCOC(=O)c1[nH]c(C)c(C(=O)O)c1C the results were IEC-6 tox -3.3, BaF3 parental 2.3, Ba/F3 V617F tox -3.5, KLF5 inhibitor -46.4 and APP 5UTR inh 5.4.
Screening Cc1ccccc1NC(=S)Nc1cccc2cnccc12 returned IEC-6 tox 43.6*, BaF3 parental 5.8, Ba/F3 V617F tox 1.5, KLF5 inhibitor 5.9, APP 5UTR inh -11.2 and IEC-6 tox confirm -1.4.
For COC(=O)c1ccc(NS(=O)(=O)c2cc(-c3cc(C)no3)ccc2OC)cc1 the results were IEC-6 tox 63.4*, KLF5 inhibitor 50.1 and IEC-6 tox confirm 39.5*.
O=c1c(Cl)c(Cl)cnn1Cc1ccc(F)cc1 was read as IEC-6 tox 26.9*, BaF3 parental -3.4, Ba/F3 V617F tox 6.7, KLF5 inhibitor -22.8, APP 5UTR inh 50.7* and IEC-6 tox confirm 11.2.
O=C(Nc1ccc(N2CCCCC2)cc1)c1ccc([N+](=O)[O-])o1 was read as IEC-6 tox 80.3*, KLF5 inhibitor 10.4 and IEC-6 tox confirm 15.0.
For O=C(O)/C=C/c1cccc2c1OCCO2 the results were IEC-6 tox -3.0, BaF3 parental -2.4, Ba/F3 V617F tox -0.9 and KLF5 inhibitor -14.3.
For c1ccc(-c2noc(-c3ccncc3)n2)nc1 the results were IEC-6 tox 29.0*, BaF3 parental 34.2*, Ba/F3 V617F tox 32.7*, KLF5 inhibitor -66.3, APP 5UTR inh -103.6 and IEC-6 tox confirm 25.2*.
Screening CCCCn1c(CN2CCN(c3cccc(Cl)c3)CC2)nc2c1c(=O)[nH]c(=O)n2C returned IEC-6 tox 44.5*, BaF3 parental 37.8*, Ba/F3 V617F tox 47.9*, KLF5 inhibitor 27.2, APP 5UTR inh 84.7* and IEC-6 tox confirm 40.7*.
`CCCCCCCCCCCCCCCCn1cc[n+](C)c1` gave IEC-6 tox 34.8*, BaF3 parental 68.8*, Ba/F3 V617F tox 97.9*, KLF5 inhibitor 8.5, APP 5UTR inh 28.8 and IEC-6 tox confirm 31.8*.
Screening CNC(=S)N(CCc1c(C)[nH]c2ccc(C)cc12)Cc1cccnc1 returned IEC-6 tox 6.7 and KLF5 inhibitor -28.4.
`CC(=O)Nc1ccc(NC2=CC(=O)c3ccccc3C2=O)cc1` gave IEC-6 tox 97.0*, KLF5 inhibitor -129.5 and IEC-6 tox confirm -1.1.
`O=C1CCCc2cc3c(cc21)CC1(C3)Cc2cc3c(cc2C1)C(=O)CCC3` gave IEC-6 tox 31.7*, BaF3 parental -6.3, Ba/F3 V617F tox -2.6, KLF5 inhibitor 17.0 and IEC-6 tox confirm 35.3*.
O=C(NC1CC1)C1=C[C@H](c2csc3ccccc23)C[C@H](OCCCCO)O1 was read as IEC-6 tox 0.8, BaF3 parental -0.8, Ba/F3 V617F tox 1.8, KLF5 inhibitor 3.7 and APP 5UTR inh -13.1.
For COc1cc(C(=O)Nc2ccc3ccccc3c2)cc(OC)c1OC the results were IEC-6 tox 78.2*, KLF5 inhibitor 43.5 and IEC-6 tox confirm 59.4*.
Screening Cc1ccccc1OCCN1C(=O)C(=O)c2cccc(C)c21 returned IEC-6 tox 9.5, BaF3 parental 9.1, Ba/F3 V617F tox 2.3 and KLF5 inhibitor -22.7.
Cc1ccc(C(=O)COC(=O)c2cn(-c3ccccc3)nc2-c2ccccc2)cc1[N+](=O)[O-] was read as IEC-6 tox -1.5, BaF3 parental 5.3, Ba/F3 V617F tox -0.8, KLF5 inhibitor -16.4 and APP 5UTR inh 5.5.
Screening CC#CC(=O)N1CCC(CCc2ccccc2)(C(=O)OCC)CC1 returned IEC-6 tox 26.9*, BaF3 parental -0.1, Ba/F3 V617F tox -1.5, KLF5 inhibitor 6.3, APP 5UTR inh -12.0 and IEC-6 tox confirm 11.8.
O=C(NN1C(=O)c2ccccc2C1=O)c1ccc2c(c1)C(=O)N(CC1CCCO1)C2=O (stereo unspecified) was read as IEC-6 tox -0.6, BaF3 parental 2.2, Ba/F3 V617F tox -2.3 and KLF5 inhibitor 2.2.
Screening CC(C)c1ccc(NC(=O)CCc2ccccc2)cc1 returned IEC-6 tox 28.9*, KLF5 inhibitor -63.7 and IEC-6 tox confirm 52.3*.
Cc1cnc(NC(=O)c2nn(C)cc2[N+](=O)[O-])s1 was read as IEC-6 tox 11.7, BaF3 parental -0.6, Ba/F3 V617F tox 20.1, KLF5 inhibitor -12.8 and APP 5UTR inh 34.0.
`O=c1c(Cl)c(Cl)cnn1Cc1nnc(-c2ccccc2Br)o1` gave IEC-6 tox 30.4*, BaF3 parental -1.2, Ba/F3 V617F tox 16.4, KLF5 inhibitor -11.1, APP 5UTR inh 94.2* and IEC-6 tox confirm 21.8.
For CC(=O)NC1CCCc2c1cnn2-c1ccc(C(C)(C)C)cc1 (stereo unspecified) the results were IEC-6 tox -0.6 and KLF5 inhibitor -31.6.
CCN(CC)CCOc1ccc2c(c1)C(=NO)c1cc(OCCN(CC)CC)ccc1-2 was read as IEC-6 tox 37.4*, BaF3 parental 18.9, Ba/F3 V617F tox 17.7, KLF5 inhibitor 3.8, APP 5UTR inh 33.3 and IEC-6 tox confirm 21.1.
Screening CCOc1ccc(N/C(SCc2cccc([N+](=O)[O-])c2)=C(/C#N)C(N)=O)cc1 returned IEC-6 tox -18.2, BaF3 parental 12.8, Ba/F3 V617F tox 1.2, KLF5 inhibitor 0.7 and APP 5UTR inh 10.0.
Screening O=c1[nH]cnc2c1ncn2[C@@H]1C[C@@H](O)[C@H](CO)O1 returned IEC-6 tox -4.4 and KLF5 inhibitor -26.2.
For Cn1cc([N+](=O)[O-])c(C(=O)Nc2ccc(C3CCCCC3)cc2)n1 the results were IEC-6 tox 25.3*, BaF3 parental 1.9, Ba/F3 V617F tox 0.2, KLF5 inhibitor -149.5, APP 5UTR inh -26.6 and IEC-6 tox confirm 30.4*.
Screening COCC(=O)N1CCC(Oc2ccc(C(=O)N(C)CCCC3CCCC3)cc2)CC1 returned IEC-6 tox 0.7 and KLF5 inhibitor -18.9.
For Cn1cnc(Sc2ncnc3nc[nH]c23)c1[N+](=O)[O-] the results were IEC-6 tox 39.2*, BaF3 parental 36.4*, Ba/F3 V617F tox 58.6*, KLF5 inhibitor -16.8 and IEC-6 tox confirm 35.6*.
CCOc1ccc(NC(=O)/C(C=Nc2ccccc2)=C(\C)O)cc1 was read as IEC-6 tox -10.3 and KLF5 inhibitor -17.5.
For Cc1sc2ccccc2[n+]1CC(=O)c1ccccc1 the results were IEC-6 tox 2.1 and KLF5 inhibitor -18.0.
For COc1ccc(/C=N/Nc2c(Cl)cc(Cl)cc2Cl)cc1CN1CCOCC1 the results were IEC-6 tox 7.5, BaF3 parental 7.2, Ba/F3 V617F tox -4.3, KLF5 inhibitor -5.5 and APP 5UTR inh 5.2.
